Reference: the OligoGym collection

Molecular target: KRTAP10-10
Assay: pooled miR-30 sensor sort-seq; sequence = guide strand
Conditions: shRNA

Row | Sequence | sensor-assay potency score (higher = more potent)
1 | TAGGCACGAAGCACACAGGCTT | 0.129
2 | TAGCATGGGGTTGTGCAGGAGC | -0.83
3 | TAGACTGCTGGTAGCATGGGGT | -0.566
4 | AAGACTCGGAGCAGGTAGGCAC | -0.677
5 | TGGTAGCATGGGGTTGTGCAGG | -1.66
6 | TTAGTTCTGCAGAACTTGGGTC | 0.494
7 | TTGTTACAGACGGGCACGCAGC | -1.52
8 | TTACAGACGGGCACGCAGCAGA | -0.719
9 | AAGCACACAGGCTTGTTACAGA | -0.517
10 | TAGCAGACGGACTTAGAGCAGA | -0.81
11 | TGCAGGAGCTGGTGTAGCCTGA | -0.876
12 | TGGGCAGTCGACTACCCGCCAA | -1.3

Molecular target: KRTAP10-2
Assay: as above
Conditions: shRNA

Row | Sequence | sensor-assay potency score (higher = more potent)
13 | AACAGGTACACAGCAGATGGAC | -1.3
14 | TTGGTGCAGGCGCTGGAGCAGA | -1.45
15 | AGCAGGACTGCTGACACGGGGA | -1.24
16 | AGCATGAAGAGGATGACTCAGA | -1.89
17 | CAGCACACAGCTTTGCAGCAGA | -2.3
18 | TGGGCACGCAGCACACAGCTTT | -1.18
19 | TAGACTGCTGGCAGCACGGAGA | -0.939
20 | TTGCAGCAGACGGACACACAGC | -1.17
21 | TGGCCTGAGGAAAAGCTGCAGG | -1.08
22 | TACACAGCAGATGGACTTGCAG | -0.914
23 | AAGAGGATGACTCAGAGCAGGT | -1.29
24 | ACACAGCAGATGGACTTGCAGC | -1.45
